Some test systems named below: MDA-MB-435 melanoma; SW-620 colon; MCF7 breast; HCT-116 colon; HCC-2998 colon; KM12 colon; BT-549 breast.
Test in all cases: NCI-60 one-dose screen, 48 h (100 = growth as untreated, 0 = no growth, -100 = all killed)
Holding throughout (conditions): 10 µM

Each structure is given as a SMILES string. About 83,000 compounds went through this panel and 20% of them were active in at least one assay; those are over-represented in the sample as a whole.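 Interpretation: 100, growth as untreated; towards 0, rising growth inhibition; 0, no net growth; 0 to -100, cell death. Compounds scoring below 10 were considered active.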 A number with no mark means an inactive call. Activity calls are given as the source filed them.

In the case of `Nc1cc(Br)c(-c2nn3c(CCC(=O)c4nc5ccccc5[nH]4)nnc3s2)c(Br)c1`, the growth is 90.5% with MDA-MB-435 melanoma; 112% in the assay on SW-620 colon; 87.5% with MCF7 breast; 77.9% in the assay with HCT-116 colon; 104% in the assay on HCC-2998 colon; 96.4% in the assay on KM12 colon.

With `C[n+]1c2ccccc2nc2ccccc21`, the growth in the assay on MDA-MB-435 melanoma was -40.9% (active); in the assay with SW-620 colon, 11.2%; in the assay on MCF7 breast it was -19.4% (active); in the assay with HCT-116 colon, -15.5% (active); in the assay with HCC-2998 colon, 50.6%; in the assay on KM12 colon, 30.4%.

In the case of `Clc1ccc(Cc2ccncc2)cc1`, the growth with MDA-MB-435 melanoma was 112%; in the assay on SW-620 colon it was 105%; in the assay on MCF7 breast, 97.5%; in the assay on HCT-116 colon, 101%; with HCC-2998 colon, 95.6%; in the assay on KM12 colon it was 102%.

Take `COc1ccc(-c2csc(NC(=O)c3ccc(Cc4n[nH]c(=O)c5cccnc45)cc3)n2)cc1`: the growth in the assay on BT-549 breast is -17.8% (active); in the assay on MDA-MB-435 melanoma, 98.8%; in the assay on SW-620 colon, 95.2%; in the assay with MCF7 breast, 77.4%; with HCT-116 colon, 91.9%; in the assay with HCC-2998 colon it was 90.1%. Moreover, the growth in the assay on KM12 colon was 98.5%.

For `Cc1ccc(NCCNCC(C)(C)O)c2c(=O)c3ccc(Cl)cc3sc12`, the growth in the assay on MDA-MB-435 melanoma was -84.5% (active); with SW-620 colon it was -80.1% (active); in the assay on HCT-116 colon it was -61.6% (active); with HCC-2998 colon it was -52.8% (active); in the assay on KM12 colon it was 8.21% (active).

In the case of `CCN(CC)c1ccc(/C=C2\SC(=O)C(Nc3nnc(-c4cccnc4SCc4ccccc4)o3)C2=O)cc1` (centres undefined), the growth is 59.3% in the assay with BT-549 breast; -24.6% (active) in the assay with MDA-MB-435 melanoma; 22.7% in the assay on SW-620 colon; 14.3% with MCF7 breast; 5.84% (active) in the assay on HCT-116 colon; 4.15% (active) in the assay on HCC-2998 colon. Also, the growth in the assay on KM12 colon was 10.3%.

Turning to `CC[C@@H](C(=O)[C@@H](C)[C@@H](O)[C@H](C)[C@@H]1O[C@@H]([C@@H](CC)C(=O)N(CC)CC)CC[C@@H]1C)C1O[C@]2(C=CC(=O)[C@]3(CC[C@@](C)([C@H]4CC[C@](O)(CC)[C@H](C)O4)O3)O2)[C@H](C)C[C@@H]1C` (some centres undefined), the growth in the assay on BT-549 breast was 43.8%; in the assay with MDA-MB-435 melanoma it was 30.2%; in the assay with SW-620 colon, 25.3%; in the assay on MCF7 breast, 5.81% (active); with HCT-116 colon it was 5.97% (active); in the assay with HCC-2998 colon it was 29%. For the same molecule, the growth in the assay on KM12 colon was 40.9%.

In the case of `COc1ccc(-c2n[nH]nc2-c2cc(OC)c(OC)c(OC)c2)cc1`, the growth is 13.6% in the assay with BT-549 breast; 4.87% (active) in the assay on MDA-MB-435 melanoma; 19.7% in the assay on SW-620 colon; 19.7% in the assay on MCF7 breast; 6.27% (active) with HCT-116 colon; 14.2% in the assay with HCC-2998 colon. Besides, the growth in the assay on KM12 colon was 0.0603% (active).

In the case of `Cc1ccc(C(C)C)c(O)c1NC(=O)OC(C)C`, the growth with BT-549 breast is 96.1%; in the assay with MDA-MB-435 melanoma, 106%; in the assay on SW-620 colon it was 103%; in the assay on MCF7 breast it was 92.7%; in the assay on HCT-116 colon, 91.9%; in the assay with HCC-2998 colon it was 89.5%. In addition, in the assay with KM12 colon, the growth was 100%.

For the molecule `O=C(Cn1cc(CO)nn1)Nc1nc2ccccc2s1`, the growth was 106% in the assay with BT-549 breast; 99.7% in the assay with MDA-MB-435 melanoma; 106% with SW-620 colon; 97.9% in the assay with MCF7 breast; 97.2% with HCT-116 colon; 109% in the assay on HCC-2998 colon. Moreover, in the assay with KM12 colon, the growth is 107%.

Consider `Cc1cc(SCc2ccccc2)nc(N)n1`, for which the growth in the assay on MDA-MB-435 melanoma is 99.2%; in the assay with SW-620 colon it was 105%; in the assay with MCF7 breast, 93.8%; in the assay with HCT-116 colon, 102%; in the assay on HCC-2998 colon, 108%; in the assay with KM12 colon it was 115%.

Turning to `COc1ccc2c(c1)C(CC(=O)NN)CCC2` (centres undefined), the growth in the assay with BT-549 breast was 103%; with MDA-MB-435 melanoma, 103%; in the assay on SW-620 colon, 106%; in the assay with MCF7 breast it was 95.6%; with HCT-116 colon it was 104%; in the assay with KM12 colon, 105%.

As to `NC(CSC(c1ccccc1)(c1ccccc1)c1cccc2ccccc12)C(=O)O` (centres undefined), the growth was 91.7% in the assay on BT-549 breast; 90.9% in the assay on MDA-MB-435 melanoma; 97.8% in the assay with SW-620 colon; 105% in the assay with MCF7 breast; 85.7% in the assay on HCT-116 colon; 103% in the assay with HCC-2998 colon. For the same molecule, in the assay with KM12 colon, the growth was 91.9%.

For `COc1ccc(N=Nc2cc(OC)c(OC)c(OC)c2)cc1`, the growth in the assay on BT-549 breast was 89.7%; with MDA-MB-435 melanoma it was 67.6%; with SW-620 colon it was 79.8%; in the assay on MCF7 breast, 63.6%; with HCT-116 colon it was 80.5%; in the assay with HCC-2998 colon, 81.4%. For the same molecule, in the assay with KM12 colon, the growth was 81.7%.

As to `COc1cccc(N=Nc2cccc(OC)c2)c1`, the growth with BT-549 breast is 85%; with MDA-MB-435 melanoma it was 98.6%; with SW-620 colon it was 94.2%; in the assay on MCF7 breast, 78.8%; in the assay with HCT-116 colon, 84.8%; in the assay on HCC-2998 colon, 88.6%. Besides, the growth with KM12 colon is 95.8%.

`Fc1ccc(C(c2ccc(F)cc2)C(Cl)Cl)cc1`: the growth was 95.5% with BT-549 breast, 107% with MDA-MB-435 melanoma, 98% with MCF7 breast and 96.8% in the assay with HCT-116 colon.

As for `O=C1CC(=O)N(C(=O)c2nn(-c3ccc(Cl)cc3)cc2O)N1`, the growth in the assay with MDA-MB-435 melanoma was 48.1%; in the assay with SW-620 colon it was 59.9%; in the assay with MCF7 breast, 39.9%; with HCT-116 colon it was 22.1%; with HCC-2998 colon, 47.4%; in the assay with KM12 colon, 46.5%.

Turning to `Nc1nc(-c2ccc(Cl)cc2)cc(-c2cc3ccccc3oc2=O)n1`, the growth with MDA-MB-435 melanoma was 104%; in the assay on SW-620 colon, 97.2%; with MCF7 breast, 79.8%; in the assay on HCT-116 colon it was 87.7%; in the assay with HCC-2998 colon, 126%; with KM12 colon, 103%.

In the case of `O=C1/C=C/[C@@H](O)[C@@H]2C[C@@H](O)C[C@H]2/C=C/CCC[C@H](CCc2ccc(NC(=S)Nc3ccc4c(c3)C(=O)OC43c4ccc(O)cc4Oc4cc(O)ccc43)cc2)O1`, the growth is 21.3% in the assay on BT-549 breast; 18.8% in the assay on MDA-MB-435 melanoma; -5.59% (active) in the assay with MCF7 breast; -37.2% (active) in the assay with HCT-116 colon; -7.57% (active) with HCC-2998 colon.

The record behind these values is PubChem BioAssay (NCI).
